Our source for the inhibition values is PubChem BioAssay AID1022 (Emory University Molecular Libraries Screening Center, 2008).

About 3,300 (1.5%) of roughly 220,000 compounds were called active. The list comes from a sample in which actives are over-represented; it also holds similar structures and randomly drawn compounds. A number with no mark means an inactive call.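 Rule for the calls: active = compounds that cut the protein-peptide binding signal by more than 50% relative to plate controls in a single-dose test; inactive = the rest.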

One may read the inhibition as the relative decrease from the control value, in per cent.

The target of the experiment is Induced myeloid leukemia cell differentiation protein Mcl-1 (Homo sapiens) (UniProt Q07820). Put plainly: Mcl-1/Noxa binding inhibitors, primary screen, biochemical, TR-FRET, 1536-well (AID 1022).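 Note: His-tagged Mcl-1 with rhodamine Noxa BH3 peptide and terbium anti-His antibody; 0% = Mcl-1 plus Noxa peptide wells and 100% = peptide-only wells.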 As to conditions: TR-FRET Mcl-1/Noxa peptide binding, 2 h; at 21.7 µM; stronger effect = higher value.
Induced myeloid leukemia cell differentiation protein Mcl-1 (Homo sapiens), sequence (Q07820 whole entry, looked up): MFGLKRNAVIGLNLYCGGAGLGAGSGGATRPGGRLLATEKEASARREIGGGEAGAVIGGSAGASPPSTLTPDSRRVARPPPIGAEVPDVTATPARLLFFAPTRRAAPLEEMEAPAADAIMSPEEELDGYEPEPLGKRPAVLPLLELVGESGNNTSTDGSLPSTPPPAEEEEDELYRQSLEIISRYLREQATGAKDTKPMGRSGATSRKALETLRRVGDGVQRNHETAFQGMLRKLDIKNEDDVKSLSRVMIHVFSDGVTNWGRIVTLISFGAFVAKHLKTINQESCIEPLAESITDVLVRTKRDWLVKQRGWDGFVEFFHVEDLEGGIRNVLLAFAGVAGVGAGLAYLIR
As to `CC(=O)N1C(=O)/C(=C2\SC(=S)N(NC(=O)c3ccc(O)cc3)C2=O)c2ccccc21`, the inhibition is 94.5% (active).
Take `COc1ccccc1/C=C/C=N/NC(=O)CN1CCN(Cc2ccccc2)CC1`: the inhibition is 0.78%.
As to `Cc1ccc(C)c2c1cc(C)c1nnc(SCC(=O)Nc3cccc(C(=O)O)c3)n12`, the inhibition is 4.65%.
For `C=CCSC(CC)(CC)C(N)=O`, the inhibition is -9.07%.
For `CN(C)c1nc(=Nc2cccc(Cl)c2)ss1`, the inhibition is 13.4%.
To `CC1=C(C(=O)Nc2ccccc2)C(c2ccco2)C(C#N)=C(SCC(N)=O)N1` (configuration not stated) belongs 5.4%.
With `CCn1c2ccccc2c2cc(NC(=O)CNC)ccc21`, the inhibition is 43.9%.
In the case of `CS(=O)(=O)c1ccc(Cl)c(NC(=O)Nc2ccccc2)c1`, the inhibition is 2.41%.
On to `COCCn1c(SCC(=O)c2[nH]c(C)c(C(C)=O)c2C)nc2ccccc2c1=O`, for which the inhibition is -5.29%.
For `Cc1ccc(/C=C/C(=O)Nc2cc(S(=O)(=O)N3CCCCCC3)ccc2OCC(F)(F)F)o1`, the inhibition was 22.8%.
As for `O=C(NCCCN1CCN(c2ccc(F)cc2)CC1)Nc1ccc([N+](=O)[O-])cc1`, the inhibition is 52% (active).
`COC(=O)c1cc(=O)n(-c2c(Cl)cc(C(F)(F)F)cc2Cl)[nH]1`: the inhibition was 3.78%.
For `NC1=NC(=O)S/C1=C\c1ccc(O)cc1`, the inhibition is 12.7%.
Consider `COc1ccc(COCCN2CCN(S(=O)(=O)c3ccccc3)CCC2=O)cc1`, for which the inhibition was 4.91%.
Regarding `CCOc1ccc(/C=N/Nc2nncc(-c3ccccc3)n2)cc1OC`, the inhibition was 14.2%.
Take `Cc1ccc(OS(=O)(=O)c2ccc(-c3csc(C)n3)s2)c(C)c1`: the inhibition was 10.9%.
Regarding `COc1cc(C=O)ccc1Oc1nnnn1-c1ccccc1`, the inhibition is -17.8%.
To `CC(C)(C)NC(=O)NCc1ccco1` belongs 8.79%; to `O=C(/C=C/c1ccccc1[N+](=O)[O-])OC1CCCCC1=O` (configuration not stated), 5.64%.
`O=C(NC1CC1)c1ccc2c(c1)NC(=O)c1ccccc1S2`: the inhibition was -14.5%.
`COc1ccccc1-n1c(SCC(=O)O)nc2sc3c(c2c1=O)CCC3`: the inhibition is 12.5%.
To `C/C=C(/C)C(=O)Nc1cccc(C2=NOC3(C2)C[C@@H](C(N)=O)N(C(=O)C2(C)CC2)C3)c1` (some centres not stated) belongs 10.3%; to `COC(OC)c1ccnc(SCc2ccccc2Cl)n1`, 2.7%; to `O=C(COc1ccccc1[N+](=O)[O-])NC1CC1`, -42.2%.
On to `O=C(Nc1ccc(S(=O)(=O)Nc2nccs2)cc1)c1cc(=O)[nH]c2ccccc12`, for which the inhibition was 38.3%.
With `O=C(NCCc1c[nH]c2ccc(Cl)cc12)c1ccc([N+](=O)[O-])cc1`, the inhibition was 27.8%.
For the molecule `Fc1ccc(NC(=S)N2CCc3[nH]c4ccccc4c3C2)cc1`, the inhibition was 14.9%.
Take `O=C(C1=C(O)C(=O)N(c2ncccn2)C1c1cccs1)c1ccco1` (configuration not stated): the inhibition was 55% (active).
To `CC(NC(=S)Nc1ccccc1)C(c1cccs1)N1CCOCC1` (configuration not stated) belongs -2.6%; to `CC(=O)N/C(=C\c1ccc(F)cc1)C(=O)NC(Cc1ccccc1)C(=O)O` (configuration not stated), -9.17%.
To `Cc1ccc(NC(=O)c2cc(-c3ccc(C)o3)nc3ccccc23)nc1` belongs 52.1% (active); to `O=C1N(c2ccccc2)C(=Nc2ccccc2)SC12CC2`, 1.01%; to `CCOC(=O)c1sc2nc(C)[nH]c(=O)c2c1C`, -7.23%.
Consider `CC(C)(C)C(=O)OCc1nc(-c2ccc(O)c(O)c2)cs1`, for which the inhibition is 46.4%.
With `N#Cc1c(C(F)(F)F)cc(-c2ccc(Cl)cc2)nc1SCC(=O)O`, the inhibition was 6.22%.
On to `COc1cc(C(=O)Nn2c(O)c(C3=c4ccccc4=NC3=O)sc2=S)ccc1O`, for which the inhibition was 58.1% (active).
In the case of `CCOC(=O)c1cnc2[nH]c3ccccc3n2c1=O`, the inhibition was 22%.
For `Cc1ccc(N=C2NC(=O)/C(=C/C=C/c3ccco3)S2)cc1C`, the inhibition was 107% (active).
In the case of `Nc1c(N(CCO)C(=O)C2CCCCC2)c(=O)[nH]c(=O)n1Cc1ccccc1`, the inhibition was 24.7%.
In the case of `Cc1ccccc1N1CCN(Cc2nc(Cc3ccccc3F)no2)CC1`, the inhibition is 9.66%.
Regarding `O=C(Nc1ccccc1)c1nnsc1S(=O)(=O)c1ccc(Cl)cc1`, the inhibition is 68.7% (active).
Consider `COc1cccc2c(O)cc(=O)n(C)c12`, for which the inhibition was -20.5%.
Take `CN(C)c1ccc(C(CNC(=O)c2ccc(F)cc2)c2c[nH]c3ccccc23)cc1` (configuration not stated): the inhibition is 75.8% (active).
With `Cc1nc(-c2ccc(Cl)cc2)sc1C(=O)NN`, the inhibition is -14.8%.
To `Cc1nc2c(ncn2-c2ccccc2)c(=O)n1NC(=O)CN1CCCC1` belongs 1.52%.
In the case of `COc1ccc(C(=O)OCC(=O)c2ccc(C)c(S(=O)(=O)N3CCOCC3)c2)cc1OC`, the inhibition is -9.99%.
To `CCN(CC)C(=O)C(=O)Nc1cccc(Br)c1` belongs -12.2%; to `O=C1/C(=C/c2coc3ccc(O)cc3c2=O)SC(=S)N1c1ccccc1`, 56.9% (active); to `S=c1[nH]nc(-c2cc(-c3ccccc3)n[nH]2)n1/N=C/c1c2ccccc2cc2ccccc12`, 79.6% (active).
`Cc1cc(NCc2cccnc2)no1`: the inhibition is -9.18%.
To `CCCCNC(=O)OCCSCCS(=O)(=O)c1ccc(Cl)cc1` belongs -6.78%; to `Oc1c(Cl)cc(Cl)c(Cl)c1Cc1c(O)c(Cl)cc(Cl)c1Cl`, 104% (active); to `Cc1cc(C)n(C(=O)c2ccc(S(=O)(=O)N3CCCC3)cc2)n1`, 7.15%.
On to `O=C(Nc1ccc(Cl)cc1)/C(=C1\CCCN1)[N+](=O)[O-]`, for which the inhibition is 9.38%.
For the molecule `Cc1ccnc(Nc2nc3ccccc3s2)n1`, the inhibition was -8.28%.
On to `C=CCC(Nc1ccccc1)c1cccc(OC)c1OC` (configuration not stated), for which the inhibition was 5.76%.
Turning to `O=C1CSC(=S)N1/N=C/c1ccc(O)c([N+](=O)[O-])c1`, the inhibition is 85.6% (active).
For the molecule `CCOC(=O)c1ccc(S(=O)(=O)N(CCO)Cc2cc3cc(OC)c(OC)cc3[nH]c2=O)cc1`, the inhibition was -2.09%.
Turning to `NC(=S)Nc1c(Cl)cccc1Cl`, the inhibition was -2.54%.
In the case of `CCc1ccccc1N1C(=O)C2C3CC(=O)C(c4ccccc43)C2C1=O` (configuration not stated), the inhibition is 1.91%.
Turning to `Brc1ccc(CSc2ccc(-c3ccco3)nn2)cc1`, the inhibition was 5.62%.
Regarding `Cc1cc(C)c2c3c(sc2n1)C(c1ccccc1)C(C#N)=C(N)O3` (configuration not stated), the inhibition was -16.3%.
